Screening data (PubChem BioAssay)
D2 ag-1: agonists of human D2 dopamine receptor (beta-arrestin); activation, % (test concentration not listed); P14416; 360,000 compounds, 0.084% hits; AID 624465; DiscoveRx PathHunter D2 beta-arrestin, luminescence, 90 min; 100% = 57 uM dopamine signal; in the data active means activation above about 40%; inconclusive means between about 15% and that limit
Target sequence (P14416 whole entry, looked up): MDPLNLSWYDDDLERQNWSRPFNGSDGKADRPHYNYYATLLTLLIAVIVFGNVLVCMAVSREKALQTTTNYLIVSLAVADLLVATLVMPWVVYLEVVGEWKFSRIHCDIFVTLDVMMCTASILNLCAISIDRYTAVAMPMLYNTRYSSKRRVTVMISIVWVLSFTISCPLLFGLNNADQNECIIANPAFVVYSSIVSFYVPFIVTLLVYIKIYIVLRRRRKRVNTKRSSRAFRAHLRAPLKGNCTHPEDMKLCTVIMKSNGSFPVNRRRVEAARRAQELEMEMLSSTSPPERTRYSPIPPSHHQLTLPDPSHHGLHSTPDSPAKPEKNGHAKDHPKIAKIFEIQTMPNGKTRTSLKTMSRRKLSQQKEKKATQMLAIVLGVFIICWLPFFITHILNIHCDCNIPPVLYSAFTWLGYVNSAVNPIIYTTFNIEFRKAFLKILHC
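Agonist mode: compounds alone added to overnight-plated D2 PathHunter cells for 90 min at 37 C, with 57 uM final dopamine (EC100) defining full response. Beta-arrestin recruitment detected by chemiluminescent reagent, read after 1 h at ambient temperature.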
D2 PAM-1: D2 dopamine receptor (human) potentiation; P14416; HEK293 T-REx D2, calcium flux, EC20 dopamine potentiation; potentiation, % at 10 µM; 340,000 compounds, 0.34% hits; AID 485347;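 active means potentiation over 3 SD above the plate norm, cut at about 30% in these data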
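Potentiation of an EC20 dopamine calcium response measured kinetically over 180 s, after a preceding 180 s compound-only read flagging agonists. Cells: inducible Hek293 Trex D2 line, 4000/well, cultured overnight at 30 C before dye loading.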
D2 antagonist: D2 dopamine receptor (human) antagonism; P14416; HEK293 TREx D2 cells, calcium flux, dopamine EC80; inhibition, % at 10 µM; 340,000 compounds, 2% hits; AID 485344; in the data active means inhibition above about 30%; inactive means below that, where a call was filed
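Tetracycline-induced HEK293 T-REx cells expressing D2 force-coupled to calcium signalling were dye-loaded, exposed to compound for 180 s, then challenged with an EC80 of dopamine; calcium flux was followed kinetically for a further 180 s.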
D2 ag-2: agonists of human D2 dopamine receptor; P14416; HEK293 T-REx D2 cells, calcium flux agonist mode; activation, % at 2 µM; 340,000 compounds, 0.53% hits; AID 485358;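 active means activation over 3 SD above normal in the single-dose calcium agonist read, cut at about 30% in these data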
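HEK293 Trex D2 cells, tetracycline-induced, o/n 30 C 5% CO2; no-wash Ca dye, RT 30–90 min; 10-cycle baseline, 23 nl cpd added, kinetic Ca read 180 s; agonist hits = positive Ca response.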
D2 PAM-2: potentiates the human D2 dopamine receptor allosterically. potentiation, % (concentration not given with the values). DiscoveRx D2 beta-arrestin cells, luminescence, 90 min; 100% = 57 uM dopamine signal. P14416. 360,000 compounds, 0.23% hits. AID 624464; in the data active means potentiation above about 50%; inconclusive means mostly about 30% to 49%
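PathHunter D2 cells, attached overnight at 37 deg C, received compound in DMSO plus dopamine at EC20 (50 nM final) for 90 min at 37 deg C. Beta-arrestin recruitment was read as luminescence after 1 h with detection reagent at ambient temperature.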
Hits are given with their value; i = inactive; ? = inconclusive; nt = no result shown. Rows were chosen to be rich in hits. Some 2.4% of all compounds tested hit in one or more screens of this group.

SMILES	D2 ag-1	D2 PAM-1	D2 antagonist	D2 ag-2	D2 PAM-2
C=C(C)C(=O)Nc1cccc(C2=NOC3(C2)C[C@H](C(N)=O)N(C(=O)COc2ccc(Cl)cc2)C3)c1 (stereo partly specified)	i	i	35	i	i
Cc1ccc(-n2nc(C(=O)N3CCCCC3C)c(=O)n(C)c2=O)cc1 (stereo unspecified)	nt	i	nt	i	nt
Cc1cccc(NC(=O)CCCCCN2C(=O)c3ccccc3C2=O)n1	i	i	35	i	i
FC(F)(F)c1cccc(N2CCN(Cc3ccoc3)CC2)c1	i	i	103	i	i
Cc1cc(-n2c(C)cc(C(=O)COc3ccccc3[N+](=O)[O-])c2C)no1	i	nt	nt	nt	i
CCn1cc(/C=C(\NC(=O)c2ccc(OC)c(OC)c2)C(=O)NCCCn2ccnc2)c2ccccc21	nt	i	nt	i	nt
COc1ccc2c(CN3CCCC3)cc(=O)oc2c1	i	nt	nt	nt	i
Cc1cc(C)cc(C(=O)N2CC(=O)Nc3ccccc32)c1	i	i	i	i	i
CCCCNC(=O)NS(=O)(=O)c1ccc(C)cc1	i	i	33	i	i
CCOc1c(Cl)cc(C(=O)NCCN2CCCCC2)cc1Cl	i	i	34	i	i
CC(C)(C)OC(=O)N1CCC(c2nnc(SCc3cccc(Cl)c3)o2)CC1	nt	i	nt	i	nt
CC1CCN(C(=S)NC(=O)c2ccco2)CC1	i	i	i	i	i
O=C(Nc1ccccc1)c1ccc(NCCN2C(=O)CCC2=O)c([N+](=O)[O-])c1	i	i	58.6	i	i
Cc1cccc(N2CCN(Cc3ccoc3)CC2)c1C	i	i	67	i	i
CCCC(CCC)c1nc2ccncc2[nH]1	i	36	i	i	i
CC(C)(C)OC(=O)N1CCC[C@H]1C(=O)Nc1ccc(C#N)cc1	i	i	62.7	i	i
Cc1ccc(N2CCN(C(=O)C3CCN(c4ncnc5c4nc4n5CCCCC4)CC3)CC2)c(C)c1	nt	i	nt	i	nt
O=C(NNC1CC(=O)N(c2ccc(Cl)cc2)C1=O)c1ccco1 (stereo unspecified)	i	i	i	i	i
CC(=O)c1cccc(NC(=O)C2=CC(c3ccc4c(c3)OCO4)=NS(=O)(=O)N2C)c1	i	i	48	i	i
Cc1c2ccccc2nc2c(F)c(NC(C)C)c(F)c(F)c12	i	i	i	44.8	i
Cc1ccccc1NC(=S)NC1CC2CCC(C1)N2Cc1ccco1 (stereo unspecified)	i	i	39.1	i	i
CCN1CCc2c(sc(NC(=O)Nc3ccc(Cl)c(Cl)c3)c2C(N)=O)C1	i	i	72	109	i
COc1ccccc1C(=O)Nc1nc2ccccc2[nH]1	i	i	i	i	i
O=C(NC1CCCC1)c1ccccc1OCc1ccccc1	i	i	i	i	i
COC(=O)c1ccccc1NC(=O)c1cc2ccccc2o1	i	i	i	i	i
SMILES	D2 ag-1	D2 PAM-1	D2 antagonist	D2 ag-2	D2 PAM-2
CCOc1ccc(-c2cc(OC(=O)c3ccccc3)c3c(C)oc(C)c3c(=O)c2)cc1	nt	i	nt	i	nt
O=C(COC(=O)c1cccnc1Cl)c1cccc(Cl)c1	i	i	69	i	i
COc1ccc(Cl)cc1NC(=O)Cn1c2ncccc2c(=O)n1-c1ccc(C)c(C)c1	nt	i	nt	nt	nt
Cc1ccc([N+](=O)[O-])cc1Nc1nc(N2CCCC2)nc(N2CCCC2)n1	i	i	34.5	i	i
CC1=C(C(=O)OCC2CCCO2)C(c2coc3ccc(Cl)cc3c2=O)C2=C(CCCC2=O)N1 (stereo unspecified)	i	i	i	i	i
COc1ccc(CNC(=O)C2CCN(S(=O)(=O)c3ccc(F)cc3)CC2)cc1	nt	i	nt	i	nt
O=C(Nc1ccc(NC(=O)C2CC2)cn1)c1ccccc1Cl	i	i	i	i	i
COc1ccc2c(c1)NC1(O)c3ccccc3C(=O)C21O (stereo unspecified)	i	i	32.3	i	i
Cc1ccc(C)c(Cn2nc3c4ccccc4n(Cc4ccccc4)cc-3c2=O)c1	i	i	30	i	i
Oc1ccc(N2CCN(c3ncnc4sc5c(c34)CCC5)CC2)cc1	i	i	i	i	68
CC(=O)Nc1cc[n+](C(C)C(=O)c2ccc(Br)cc2)cc1 (stereo unspecified)	i	i	54	i	i
COc1cc2[nH]c(C(=O)NCC3CCCO3)cc2c(OC)c1OC (stereo unspecified)	i	i	55.3	i	i
CC1CCCN(S(=O)(=O)c2cccc(C(=O)NCc3ccco3)c2)C1 (stereo unspecified)	i	nt	nt	nt	i
CC(=O)c1ccc(N2CCN(C(=O)c3cccc(Oc4ccccc4)c3)CC2)cc1	i	i	35.3	i	i
CCCCn1cnc2c(=S)nc(N)[nH]c21	i	i	i	i	i
CC(C)(C)OC(=O)N1CCC(c2c(C(=O)N3CCN(c4ccccn4)CC3)cnn2-c2cccc(F)c2)CC1	nt	i	nt	i	nt
O=C(Nc1ccnn1C1CCN(C/C=C/c2ccccc2)CC1)c1ccccc1Cl	?	i	80	83	i
CCOc1ccc(CCNC(=O)c2ccc(-c3nc(COc4ccc(C)cc4)c(C)o3)cc2)cc1	nt	i	nt	i	nt
COCCN1C=C(C(=O)OC)C(c2cc(Br)c(OC)c(OC)c2)C(C(=O)OC)=C1	i	33.5	i	i	i
COc1ccc(-c2noc(-c3ccccc3C(=O)NCc3ccco3)n2)cc1OC	i	32	i	i	i
Cc1ccc(C(=O)NN2C(=O)c3ccc(S(=O)(=O)c4ccc(C(=O)O)cc4)cc3C2=O)cc1	i	i	62.6	i	i
COc1ccc(OCC(=O)N2CCN(C(=O)c3cccc(F)c3)CC2)cc1	i	i	i	i	i
O=C(Nc1c(C(=O)N2CCOCC2)cnn1-c1ccccc1)c1ccc([N+](=O)[O-])cc1	i	i	i	i	i
Cc1ccccc1NC(=O)c1c(C)oc2ccc(O)c(CN3CCCC(C)C3)c12 (stereo unspecified)	nt	i	nt	i	nt
Cc1cc(C)cc(NC(=O)C2CCN(S(=O)(=O)c3cccc(-c4noc(C)n4)c3)CC2)c1	nt	i	nt	i	nt
SMILES	D2 ag-1	D2 PAM-1	D2 antagonist	D2 ag-2	D2 PAM-2
CCOc1ccccc1NC(=O)C1CCN(S(=O)(=O)c2ccc3c(c2)CCCN3C(C)=O)CC1	nt	i	nt	i	nt
COc1cc(COCC(O)CN2CCN(Cc3ccccc3)CC2)cc(OC)c1OC (stereo unspecified)	i	i	i	i	i
CCCc1cc(C(N)=O)c(NC(=O)c2ccoc2C)s1	i	nt	30.9	i	i
COc1ccc(C2=NS(=O)(=O)N(C)C(C(=O)Nc3ccc(OC)c(OC)c3)=C2)cc1	i	i	56	i	i
COc1ccc(OC)c(S(=O)(=O)N2CCC(c3ccncc3)CC2)c1	nt	nt	nt	i	nt
C/C(Cc1ccccc1)=N\NC(=O)CNC(=O)COc1ccccc1	i	i	i	i	i
S=C(NCCc1ccccc1)N1CCc2ccccc2C1	i	i	41	i	i
O=C(CCCN1C(=O)/C(=C\c2cccs2)SC1=S)Nc1ccc(C(=O)O)cc1	i	nt	nt	nt	i
COc1cc(/C=C/C(=O)c2ccc3c(c2)OCO3)cc(Cl)c1O	i	i	35	78	i
O=C1CC(N2CCN(c3ccccc3)CC2)C(=O)N1c1cccc(Br)c1 (stereo unspecified)	i	37	i	i	i
